# Among all 91,000 compounds or so, about 160 (0.18%) were called active.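 Rule for the calls: active = inhibition above the batch mean plus 3 SD and confirmed as a hit by visual image inspection (cut at about 30% in these data, passing the limit was not always enough); inconclusive = above the inhibition threshold but rejected on visual inspection; inactive = the rest.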 What follows is part of a selection rich in actives, with near analogues and random picks from the rest.
# Experiment: disruptors of actin filament network in HUVEC – imaging, phalloidin staining, high-content imaging, primary screen (AID 836)
# Conditions: HUVEC TNFa F-actin phalloidin imaging, at 2 µM, active compounds read high
row,Compound,inhibition
1,CCc1cccc2c(C=C(C#N)C#N)cn(CC(=O)N3CCCCC3)c12,9.3% (inactive)
2,C=CCOc1c2ccc(C(=O)N(CC)c3ccc(OC)cc3)cc2nn1C,12.9% (inactive)
3,O=C(O)c1ccccc1NC(=S)NC(NC(=O)c1ccccc1[N+](=O)[O-])C(Cl)(Cl)Cl (stereo unspecified),-20.2% (inactive)
4,Cc1n[nH]c(=O)n1-c1ccc(Oc2ccccc2)cc1,22.6% (inactive)
5,CCCCOC(=O)Nc1sc2nc(C)cc(C)c2c1-n1cccc1,14.1% (inactive)
6,O=C(Nc1ccccc1Cl)O/N=C(/c1ccccc1)c1ccccn1,-5.5% (inactive)
7,Cc1[nH]c2ccccc2c1C(=O)COC(=O)C(C)C,-13% (inactive)
8,CC(Oc1ccc(F)cc1F)C(=O)/C=C/N(C)C (stereo unspecified),-4.4% (inactive)
9,O=C(Cc1ccc(S(=O)(=O)N2CCOCC2)s1)NCCC(c1ccccc1)c1ccccc1,4.8% (inactive)
10,Nc1c(-c2ccc(F)cc2)cnc2ncnn12,21.9% (inactive)
11,C=CCn1c(Oc2ccc(C(=O)OC)cc2)nc2c1c(=O)n(C)c(=O)n2C,13.6% (inactive)
12,Cc1c(Nc2cc(N3CCCC(C)C3)c3nonc3c2[N+](=O)[O-])c(=O)n(-c2ccccc2)n1C (stereo unspecified),3.1% (inactive)
13,O=c1c2ccccc2nc2n1C(CSc1ccc(Cl)cc1)CN2 (stereo unspecified),-15.2% (inactive)
14,Cc1nn(Cc2ccccc2Cl)c(C)c1NC(=O)Cn1nc([N+](=O)[O-])c(Cl)c1C,-13.3% (inactive)
15,O=C(NC1CCCCC1)c1cc([N+](=O)[O-])ccc1N1CCOCC1,-40.7% (inactive)
16,O=C(Nc1ncc2c(n1)CC(c1ccco1)CC2=O)c1ccc(Cl)cc1 (stereo unspecified),100% (active)
17,COC(=O)C(C)Oc1ccc2c(-c3cccc([N+](=O)[O-])c3)cc(=O)oc2c1 (stereo unspecified),19.5% (inactive)
18,COc1ccc(C(=O)N2CCc3cc(OC)c(OC)cc3C2c2cccc([N+](=O)[O-])c2)cc1 (stereo unspecified),-0.9% (inactive)
19,CCOC(=O)Cn1c(SC)nc2sc3c(c2c1=O)CC(C)(C)OC3,81.7% (active)
20,O=C(CSc1ccccc1)Nc1ccc(NC(=O)c2ccco2)cc1,20.5% (inactive)
21,N#C/C(=C(/O)COc1cccc2ccccc12)c1nc2ccccc2[nH]1,-7.4% (inactive)
22,Cc1ccc(-c2csc(N(Cc3ccco3)C(=O)c3cccs3)n2)cc1,5.4% (inactive)
23,Cc1ccc(-c2nc(C)sc2CC(=O)O)cc1,7.2% (inactive)
24,COc1ccc(O)c(C=Nc2cc(C)on2)c1,73.6% (active)

row,Compound,inhibition
1,Cc1ccccc1OCc1nnc(SCC(=O)N2c3ccccc3Sc3ccc(Cl)cc32)o1,-79.4% (inactive)
2,Cn1c2c(c(=O)n(C)c1=O)[C@@H]1c3c(ccc4ccccc34)OC[C@@H]1CO2,8.1% (inactive)
3,CCCSc1nsc(N)n1,8.5% (inactive)
4,Cc1nc(NC2=NC(C(=O)Nc3ccc(Cl)cc3)CC(=O)N2)nc2ccccc12 (stereo unspecified),7.9% (inactive)
5,CCC(=O)OCc1c(C(F)(F)F)nn(C)c1Oc1cccc(C(F)(F)F)c1,-4% (inactive)
6,Cc1ccc(NC(=S)NC2CCCC2)cc1,0.9% (inactive)
7,O=C(Nc1nc(-c2ccc3c(c2)OCO3)cs1)c1ccncc1,-6.9% (inactive)
8,N#C/C(=C/c1ccc(Cl)cc1)NC(=O)c1ccccc1,-6.5% (inactive)
9,Cc1cccc(N(CC(=O)Nc2ccc(-c3nc4ccc(C)cc4s3)cc2)S(C)(=O)=O)c1,29.8% (inactive)
10,c1ccc(C2CCC(N3CCC(N4CCCCC4)CC3)CC2)cc1 (stereo unspecified),26.6% (inactive)
11,O=C1c2cccc3cc(Br)cc(c23)C(=O)N1Nc1ccccc1,-0.3% (inactive)
12,Cc1ccc(S(=O)(=O)N(CC(=O)NCCSC2CCCCC2)c2ccccc2F)cc1,1.5% (inactive)
13,O=C1c2ccccc2C(=O)N1CC1c2ccccc2CCN1S(=O)(=O)c1ccccc1 (stereo unspecified),24.7% (inactive)
14,CCOC(=O)CSc1nc2sc3c(c2c(=O)[nH]1)CC(C)(C)OC3,4.9% (inactive)
15,CCCCNC(=O)CCn1c(=S)[nH]c2cc3c(cc2c1=O)OCO3,-16.1% (inactive)
16,O=C(Cc1ccccc1)N/N=C/c1ccc(Cl)cc1Cl,0.1% (inactive)
17,CSCc1cc(N2CCOCC2)nc(SCc2ccc(Cl)cc2Cl)n1,3.4% (inactive)
18,COc1ccccc1C(=O)NN1C(=O)C2C3C=CC(O3)C2C1=O (stereo unspecified),-1% (inactive)
19,CC(=O)N1Cc2ccccc2CC1C(=O)O (stereo unspecified),-11.9% (inactive)
20,O=C(/C=C/Nc1ccccc1OC(F)(F)F)C(F)(F)F,6.2% (inactive)
21,COC(=O)c1ccc(C(=O)OC)c(NC(=S)N2CCCCC2)c1,-4.3% (inactive)
22,NC(=O)COc1ccc(/C=N/NC(=O)C2CCCN2S(=O)(=O)c2ccc(Cl)cc2)cc1 (stereo unspecified),-7.7% (inactive)
23,COC(=O)c1ccc(C2C(Oc3ccccc3C)C(=O)N2CCc2ccc(OC)c(OC)c2)cc1 (stereo unspecified),3.1% (inactive)
24,Cc1cccc(C)c1NC(=O)c1ccc(CN2CCc3ccccc3C2)cc1,-19.9% (inactive)

row,Compound,inhibition
1,CC1=NN(C(=O)Cc2ccc(C)cc2)C(O)(c2cccnc2)C1 (stereo unspecified),5.3% (inactive)
2,CCOC(=O)c1nn(-c2cccc(C)c2)cc1C(=O)c1ccccc1,5.4% (inactive)
3,Cc1ccc(N2CCN(C3=NC(=O)/C(=C\c4cccs4)S3)CC2)cc1,24.1% (inactive)
4,Cc1ccc(N2CCN(/N=C/c3cccs3)CC2)cc1,-35.9% (inactive)
5,CC(C(=O)Nc1ccc(F)c(F)c1F)N1CCCCCC1 (stereo unspecified),9.4% (inactive)
6,COC(=O)c1c(CCl)noc1C(=O)NC(C)C,-7% (inactive)
7,COc1ccccc1NC(=O)c1ccc2nc(N3C(=O)CCC3=O)sc2c1,19.2% (inactive)
8,CC1=C(C(=O)Nc2ccc(Cl)cc2)C(c2ccco2)NC(=O)N1 (stereo unspecified),-60.1% (inactive)
9,CCn1cc(C(=O)N/N=C(/C)c2ccc(F)cc2)c(=O)c2cc(F)c(N3CCCC3)cc21,15.8% (inactive)
10,CCn1c(SC)nc(O)c(C(c2ccc(OC)c(O)c2)c2c(O)nc(SC)n(CC)c2=O)c1=O,10.2% (inactive)
11,COc1ccc(OC)c2sc(NC(=O)C3COc4ccccc4O3)nc12 (stereo unspecified),-2.9% (inactive)
12,COc1ccc(CN(C(=O)CSc2nnc(-c3ccc(OC)c(OC)c3)o2)c2ccc(F)cc2)cc1,15.5% (inactive)
13,O=C1c2oc3ccccc3c(=O)c2C(c2cccc(O)c2)N1c1ccccn1 (stereo unspecified),-31.1% (inactive)
14,COc1cccc(/C=N/NC(=O)c2cccc([N+](=O)[O-])c2)c1OS(=O)(=O)c1ccc(C)cc1,-0.8% (inactive)
15,CCN(CC)C(=O)CSC1c2ccccc2C(=O)N1c1ccccc1 (stereo unspecified),-35.9% (inactive)
16,Cc1cccc(NC(=S)N2CCC(c3nc4ccccc4s3)CC2)c1,-9.4% (inactive)
17,COc1cccc(NC(=O)c2nn(C34CC5CC(CC(C5)C3)C4)cc2[N+](=O)[O-])c1,14% (inactive)
18,C=CCOc1cccc(CNn2cn[nH]c2=S)c1,0.7% (inactive)
19,Cn1c2ccccc2n2c(=O)c(=O)n(CC(=O)c3ccc(F)cc3)nc12,-17.3% (inactive)
20,O=C(Nc1ccc(-n2ccnc2P(=O)(O)c2ccccc2)cc1)c1ccccc1Br,-15.1% (inactive)
21,COCCCNC(NC(=O)c1ccc(C)cc1)C(Cl)(Cl)Cl (stereo unspecified),-4.7% (inactive)
22,COCCN1C(=O)c2oc3c(C)cc(C)cc3c(=O)c2C1c1cccc(O)c1 (stereo unspecified),53.6% (active)
23,O=C(NC1CCc2ccccc21)C12CN(Cc3ccccc3)CC1C(c1cccc([N+](=O)[O-])c1)=NO2 (stereo unspecified),11.9% (inactive)
24,Oc1ccccc1/C=N/n1c(-c2cccs2)n[nH]c1=S,-11.3% (inactive)

row,Compound,inhibition
1,Cc1cccc(NC(=O)c2ccc(OCC(=O)NCc3ccccc3)cc2)c1C,4.9% (inactive)
2,N=c1oc2ccccc2cc1C(=O)N/N=C/c1ccccc1,-3.7% (inactive)
3,Cc1ccc(NC(=S)N/N=C2/CCCc3c(C)cc(C)cc32)cc1,13.9% (inactive)
4,O=C(Nc1cccc2ncccc12)C(Cl)(Cl)Cl,17.1% (inactive)
5,COc1cc(/C=N/O)cc(Br)c1OCc1cccc(Cl)c1,-41.4% (inactive)
6,CCOC(=O)C1=C(CN2CCc3ccccc32)NC(=O)NC1c1cc(C)ccc1C (stereo unspecified),-13.1% (inactive)
7,COc1ccc(Oc2c(Cl)cnn(-c3ccccc3)c2=O)cc1,-7.9% (inactive)
8,CCCNC(=S)NC1CC2CCCC(C1)N2CC(C)C (stereo unspecified),14.2% (inactive)
9,FC(F)(F)c1cccc(-c2cc3ccccc3nc2N2CCCC2)c1,-10% (inactive)
10,COc1cc(C(=S)N2CCOCC2)cc(OC)c1OC(=O)c1cc([N+](=O)[O-])c(C)c([N+](=O)[O-])c1,-7.7% (inactive)
11,CC(=O)NNc1cc(=O)c2c(=O)n(C)c(=O)n(C)c2[nH]1,-8.3% (inactive)
12,Cc1nc(C)c(C(=O)N(c2ccc(C)c(C)c2)C(C(=O)NCc2ccco2)c2ccccc2)s1 (stereo unspecified),29.1% (inactive)
13,COc1ccc2c(c1OC)C(=O)c1ccccc1C2=O,1% (inactive)
14,COc1cccc(C(=O)NNC(=O)c2ccccc2Br)c1,-16.2% (inactive)
15,CCOc1ccc(-c2c(C)n([O-])c3c([n+]2=O)CCCC3)cc1,-18.2% (inactive)
16,Cc1cc(C)c2c3c(sc2n1)C(c1ccccc1)C(C#N)=C(N)O3 (stereo unspecified),7.5% (inactive)
17,O=C(CCCN1C(=O)c2cccc3cccc(c23)C1=O)N1CCN(Cc2ccc3c(c2)OCO3)CC1,21% (inactive)
18,O=C(Nc1nc(-c2ccncc2)cs1)C1COc2ccccc2O1 (stereo unspecified),55.6% (active)
19,Cc1cccc(CSc2nnc(NC(=O)CSc3nnc(C)s3)s2)c1,-21.1% (inactive)
20,Cc1ccc(SCC(=O)NC(=O)NCc2ccco2)c(C)c1,1.6% (inactive)
21,Cn1sc(NC(=O)c2ccccc2)nc1=O,-7.1% (inactive)
22,O=C1COc2ccc(NC(=O)N3CCN(c4ccc(F)cc4)CC3)cc2N1,-1.9% (inactive)
23,CCC1(C)Cc2c(sc3nc4n(c(=O)c23)CCCS4)CO1 (stereo unspecified),-10.6% (inactive)
24,COc1ccc(Nc2nc(-c3ccccc3)cs2)cc1,11.3% (inactive)
